High-throughput results as filed in PubChem.
Most compounds without a hit are left out; they make up all but 1.9% or so of the library.
PLCg1 inh: PLC-gamma1 enzyme inhibitors, primary screen, biochemical, fluorescence, purified enzyme. 0.84% of 370,000 active. AID 720700, 2013. fluorogenic substrate. inhibition, % at 12.2 µM. 1-phosphatidylinositol 4,5-bisphosphate phosphodiesterase gamma-1 (Homo sapiens), P19174; in the data active means inhibition above about 9.5%
bovine MsrA act: bovine MsrA enzyme activators, primary screen, biochemical, absorbance, HTS; Methionine sulfoxide reductase A (Bos taurus); purified bovine MsrA, absorbance read-out; activation, % at 10.6 µM; 0.3% of 360,000 active; in the data active means activation above about 7.5%;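 further: 0% = vehicle and 100% = reference activator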
MsrA inhibitor: bovine MsrA enzyme inhibitors, primary screen, biochemical, absorbance, HTS | 0.75% of 360,000 active | Methionine sulfoxide reductase A (Bos taurus) | inhibition, % at 15.5 µM | purified bovine MsrA, absorbance read-out;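 further: 0% = vehicle wells with enzyme and 100% = reference inhibitor wells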
PLCb3 inh: human PLC-beta3 inhibitors, primary screen, biochemical, fluorescence. 1-phosphatidylinositol 4,5-bisphosphate phosphodiesterase beta-3 (Homo sapiens), Q01970. Purified PLC-beta3, fluorogenic substrate. inhibition, % at 12.2 µM. 0.18% of 370,000 active. AID 720704, 2013; in the data active means inhibition above about 11%;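 further: 0% = median of compound wells on plate and 100% = full blocker control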
MsrA act confirm: bovine MsrA activators, retest, confirmation, biochemical, absorbance, HTS | shares compounds with bovine MsrA act | purified bovine MsrA, absorbance read-out | activation, % at 10.6 µM | 12% of 1,000 active; in the data active means activation above about 4%;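 further: enzyme coupled to thioredoxin and thioredoxin reductase with NADPH; 0% = vehicle wells and 100% = reference activator wells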
MsrA conf: bovine MsrA inhibitors, retest, confirmation, biochemical, absorbance, HTS. shares compounds with MsrA inhibitor. AID 651822, 2012. inhibition, % at 15.5 µM. 41% of 2,300 active. purified bovine MsrA, absorbance read-out;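 further: coupled to thioredoxin reductase with NADPH and selenocystamine and DMSO as substrate; 0% = vehicle only and 100% = full effect of reference inhibitor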
Active calls of the source: *; . = no result shown. Unless noted, no stated cut-off is given here; in the data, active means inhibition above about 4.5%; inactive means the rest.

SMILES	PLCg1 inh	bovine MsrA act	MsrA inhibitor	PLCb3 inh	MsrA act confirm	others
Cc1cccc(C)c1-n1nnnc1-c1nc2cc(Br)ccc2[nH]c1=O	-4	8.0*	-1	-2	2
O=C(CN1CCN(S(=O)(=O)c2ccc(F)cc2)CC1)Nc1ccccc1C(=O)NC1CC1	1	-3	1	-5	.
COc1c(C)cc(Br)cc1C(=O)NC(=S)NCc1ccco1	-2	-1	0	-7	.
O=C(Nc1ccccc1Cl)N1CCN(c2ccc3nnc(-c4ccccc4)n3n2)CC1	.	17*	.	.	-1
COc1ccc(C(=O)N2CCC[C@H]2C(=O)N2CCC[C@@H]2C(=O)NCc2ccccc2)cc1F	-3	.	0	1	.
O[C@@H]1C[C@H](c2ccc(Cl)cc2)N(Cc2cccs2)C[C@H]1n1cc(C2CC2)nn1	0	-1	1	-3	.
Cc1ccc(Cn2cc(CN(C(C)(C)C)S(=O)(=O)c3ccccc3Br)nn2)cc1	2	.	.	0	.
CC1(C)CC(=O)C(C(N)=NC(=O)c2ccc([N+](=O)[O-])cc2)=C(O)C1	4	17*	-1	-4	-1
Cn1cccc1C(=O)N1CCN(S(=O)(=O)c2ccc(Br)s2)CC1	1	.	.	1	.
O=C(OCc1ccccc1)N1CCC2CC1c1ccc(/C=C/CCCCl)cc12 (stereo unspecified)	-1	-7	0	-3	.
O=C1c2ccccc2C(=O)c2cc(S(=O)(=O)Nc3ccccc3)ccc21	2	10.0*	29*	2	5.8*	MsrA conf=31*
COc1cccc(N2CCN(C(=O)CCn3nnc4ccccc43)CC2)c1	2	.	.	1	.
Cc1ccc(NC(=S)N/N=C/c2ccc([N+](=O)[O-])s2)cc1	-5	9.2*	1	-18	2
CCN(CC)CCNC(=O)c1ccc(NCN2C(=O)NC(c3ccccc3)(c3ccccc3)C2=O)cc1	3	.	1	4	.
CC(C)(C)OC(=O)NCCc1onc(-c2cccc([N+](=O)[O-])c2)c1C(=O)O	2	5	0	1	.
Cc1cc(C)cc(NC(=O)CSc2nc(=O)n3cc(C)ccc3n2)c1	3	-7	2	-4	.
CSc1nnc(-c2nnc(SC)n2-c2ccccc2)n1-c1ccccc1	5	-8	-1	4	.
O=C1C(Cl)=C(Nc2ccc3cn[nH]c3c2)C(=O)c2ccccc21	-12	26*	17*	-18	15*	MsrA conf=10*
O=C(CCc1nnc2ccc(NCc3ccccc3)nn12)NC1CCCC1	-4	-3	1	-14	.
COc1ccc(C(=O)CSc2nc3ccccc3n2CC(=O)NC(C)(C)C)cc1	2	9.7*	0	1	-1
COc1cc(C=c2c3ccccc3n3c2cc(-c2ccccc2)[n+]3C)cc(OC)c1OC	-128	18*	12*	-188	9.9*	MsrA conf=2
CC(=O)N1N=C(c2ccc(C)cc2)CC1c1ccc2c(c1)OCO2 (stereo unspecified)	1	8.0*	-1	-12	-1
Cc1cccc(NC(=O)c2c(C)cc(=O)oc2C)n1	0	14*	0	1	0
Cc1ccc(SCCN2CCC(C(C)(C)C)CCC2=O)cc1 (stereo unspecified)	4	-9	-1	6	.
COc1ccc(OCc2nn3c(-c4ccco4)nnc3s2)cc1	1	-8	2	-1	.
SMILES	PLCg1 inh	bovine MsrA act	MsrA inhibitor	PLCb3 inh	MsrA act confirm	others
O=C(O)CNCC1COc2ccccc2O1 (stereo unspecified)	-1	0	0	6	.
CSc1ccc(/C=C2\CCn3c2nc2cc(C(=O)O)ccc2c3=O)cc1	-198	10*	5.0*	-316	-6	MsrA conf=4.8*
COc1ccc(N2CC(C(=O)Nc3cc(C)on3)CC2=O)cc1 (stereo unspecified)	1	-2	0	0	.
CC(C)c1ccc(CN2CCC2(C)C(=O)Nc2ccc3c(c2)OCO3)cc1 (stereo unspecified)	2	-2	0	7	.
COc1ccc(Cl)cc1C(=O)CSc1nc(N)cc(N)n1	6	8.0*	0	5	-1
Cn1cc(CC(=O)Nc2ccc(Nc3cccnc3)cc2)c2ccccc21	0	.	1	-2	.
CC(=O)Nc1cccc(N(C)C)c1	-2	-11	2	0	.
